Drawing on the supplement of paper PMC6124720, this text covers growth activity index for 24 molecules.

Unmarked numbers belong to inactive results.

In this assay the test system is Pseudogymnoascus destructans 20631-21. As to the kind of experiment: growth activity index (DuctApe, 0 = no growth, 9 = maximal growth) (index 0-9); higher = more fungal growth (less inhibition), active = 0 or less; extreme values may be limits of the assay. As to conditions: temperature: 13 °C, YPD.
The mark [1] stands for this setting: concentration level (1-4, increasing; Biolog proprietary): 1.
The mark [2] stands for this setting: concentration level (1-4, increasing; Biolog proprietary): 2.
The mark [3] stands for this setting: concentration level (1-4, increasing; Biolog proprietary): 3.
Setting [4] is: concentration level (1-4, increasing; Biolog proprietary): 4.
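Further: biolog Phenotype Microarray plates PM21–25, OD595 followed daily over 11 days, growth curves converted to index, mean of two independent experiments.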

As for `[Na+].[Na+].[O]=[Cr](=[O])([O-])[O][Cr](=[O])(=[O])[O-]` [Sodium Dichromate] (Biolog plate: PM21), the growth activity index reads like this: under setting [1], 4.25; under setting [2], 5; under setting [3], 5; under setting [4], 4.25.

Consider `N#CO` [Sodium Cyanate] (Biolog plate: PM23), for which the growth activity index reads like this: under setting [1], 5; under setting [2], 4.67; under setting [3], 4.33; under setting [4], 4.67.

For the molecule `C[n+]1ccc(-c2cc[n+](C)cc2)cc1` [Methyl viologen] (Biolog plate: PM24), the growth activity index under setting [1] is 1, the growth activity index under setting [2] was 0 (active), the growth activity index under setting [3] was 0.333 and the growth activity index under setting [4] was 0.667.

As to `CCCCC(C#N)(Cn1cncn1)c1ccc(Cl)cc1` (stereo unspecified) [Myclobutanil] (Biolog plate: PM22), the growth activity index under setting [1] is 5.33, the growth activity index under setting [2] is 0.667, the growth activity index under setting [3] was 0 (active) and the growth activity index under setting [4] is 0 (active).

On to `[O-][I+3]([O-])([O-])O` [Sodium metaperiodate] (Biolog plate: PM23), for which the growth activity index under setting [1] was 2, the growth activity index under setting [2] was 2, the growth activity index under setting [3] is 4.33 and the growth activity index under setting [4] is 5.

In the case of `Nc1ncn[nH]1` [3-Amino-1,2,4-triazole] (Biolog plate: PM22), the growth activity index by setting is: under setting [1], 0 (active); under setting [2], 0 (active); under setting [3], 0 (active); under setting [4], 0 (active).

As to `[Cl][Ni][Cl]` [Nickel chloride] (Biolog plate: PM21), the growth activity index under setting [1] is 5, the growth activity index under setting [2] is 4.25, the growth activity index under setting [3] is 4.5 and the growth activity index under setting [4] is 5.

In the case of `N.N.[Cl][Pt][Cl]` [Cisplatin] (Biolog plate: PM24), the growth activity index runs as follows: under setting [1], 5; under setting [2], 4.67; under setting [3], 4; under setting [4], 4.

Consider `CNC1CC(N)C(O)C(OC2OC(CO)C(O)C3OC4(OC(C(N)CO)C(O)C(O)C4O)OC23)C1O` (stereo unspecified) [Hygromycin B] (Biolog plate: PM25), for which the growth activity index runs as follows: under setting [1], 2.67; under setting [2], 2; under setting [3], 1; under setting [4], 0 (active).

As for `CN(CC[C@H](N)CC(=O)N[C@H]1C=C[C@H](n2ccc(N)nc2=O)O[C@@H]1C(=O)O)C(=N)N` [Blasticidin S] (Biolog plate: PM24), the growth activity index under setting [1] is 4.67, the growth activity index under setting [2] was 4.33, the growth activity index under setting [3] was 4 and the growth activity index under setting [4] is 4.

As for `CCCCCCCCCCCCCCCC[n+]1ccccc1` [Cetylpyridinium chloride] (Biolog plate: PM21), the growth activity index is 5.25 under setting [1], 0 (active) under setting [2], 0 (active) under setting [3] and 0 (active) under setting [4].

For the molecule `C[C@@H]1C[C@@H]([C@H](O)CC2CC(=O)NC(=O)C2)C(=O)[C@@H](C)C1` [Cycloheximide] (Biolog plate: PM22), the growth activity index is, setting by setting: under setting [1], 5; under setting [2], 4; under setting [3], 4.33; under setting [4], 4.33.

With `O=[As]([O-])([O-])[O-].[Na+].[Na+].[Na+]` [Sodium Arsenate] (Biolog plate: PM22), the growth activity index by setting is: under setting [1], 4.67; under setting [2], 4.33; under setting [3], 4; under setting [4], 2.

On to `[Cl][Cr]([Cl])[Cl]` [Chromium (III) chloride] (Biolog plate: PM23), for which the growth activity index was 5.33 under setting [1], 4 under setting [2], 2 under setting [3] and 3.33 under setting [4].

As to `CCCC1COC(Cn2cncn2)(c2ccc(Cl)cc2Cl)O1` (stereo unspecified) [Propiconazole] (Biolog plate: PM24), the growth activity index was 4.67 under setting [1], 2 under setting [2], 1 under setting [3] and 0.333 under setting [4].

`[Cl][Cd][Cl]` [Cadmium Chloride] (Biolog plate: PM23): the growth activity index under setting [1] was 4.33, the growth activity index under setting [2] was 2, the growth activity index under setting [3] is 0.667 and the growth activity index under setting [4] is 0 (active).

Turning to `O=[Se](=O)([O-])[O-].[Na+].[Na+]` [Sodium Selenate] (Biolog plate: PM23), the growth activity index by setting is: under setting [1], 5; under setting [2], 4; under setting [3], 2.67; under setting [4], 3.

On to `CC1C=CC=CCCC=CC=CC=CC=CC(OC2OC(C)C(O)C(N)C2O)CC2OC(O)(CC(O)C(O)CCC(O)CC(O)CC(O)CC(=O)OC(C)C(C)C1O)CC(O)C2C(=O)O` (stereo unspecified) [Nystatin] (Biolog plate: PM21), for which the growth activity index runs as follows: under setting [1], 1.75; under setting [2], 0 (active); under setting [3], 0 (active); under setting [4], 0 (active).

For `Nc1ccncc1` [4-Aminopyridine] (Biolog plate: PM25), the growth activity index by setting is: under setting [1], 4.67; under setting [2], 4; under setting [3], 4.33; under setting [4], 1.33.

In the case of `O=[As][O-].[Na+]` [Sodium Arsenite] (Biolog plate: PM23), the growth activity index was 4 under setting [1], 4.67 under setting [2], 4.33 under setting [3] and 5 under setting [4].

In the case of `[N-]=[N+]=[N-]` [Sodium Azide] (Biolog plate: PM23), the growth activity index runs as follows: under setting [1], 2.67; under setting [2], 1; under setting [3], 0 (active); under setting [4], 0.333.

With `[N-]=[N+]=CC(=O)OC[C@H](N)C(=O)O` [Azaserine] (Biolog plate: PM22), the growth activity index is 5 under setting [1], 4.33 under setting [2], 4.67 under setting [3] and 4.67 under setting [4].

On to `[K+].[K+].[O]=[Cr](=[O])([O-])[O-]` [Potassium Chromate] (Biolog plate: PM24), for which the growth activity index was 3.33 under setting [1], 4 under setting [2], 4 under setting [3] and 4.33 under setting [4].

In the case of `O=[Se]([O-])[O-].[Na+].[Na+]` [Sodium Selenite] (Biolog plate: PM21), the growth activity index by setting is: under setting [1], 6; under setting [2], 5.25; under setting [3], 6; under setting [4], 4.75.
